# From PubChem BioAssay (NCI)
# Where “and” joins values, the source holds several entries; their conditions need not be identical. Identical values can stand only once. The panel holds about 79,000 compounds, 15% with a hit somewhere; the sample as a whole holds those more often. Some compounds were tested as several samples or in several runs, with calls that do not always agree. Calls of active or inactive are those of the source. Rule as the data show it: active = growth inhibition above about 70%; inactive = the rest.
# What was measured:
# [1] = NCI Yeast Anticancer Drug Screen. Data for the rad50 strain (AID 155);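 also: 0% = growth of vehicle-only cultures of the same strain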; details: S. cerevisiae rad50 strain growth inhibition, stronger effect = higher value
# In short: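 DNA repair mutant yeast, compound exposure, growth read-out; inhibition is taken relative to vehicle.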
# [2] = NCI Yeast Anticancer Drug Screen. Data for the mec2-1 strain (AID 157); details: S. cerevisiae mec2-1 strain, stronger effect = higher value
# In short: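 mec2-1 yeast strain, carrying an alteration in DNA damage repair or cell cycle control, was exposed to compounds; growth inhibition was measured relative to vehicle-treated controls.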
# [3] = NCI Yeast Anticancer Drug Screen. Data for the sgs1 mgt1 strain (AID 161);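 also: 0% = growth of cultures given vehicle only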; details: S. cerevisiae sgs1 mgt1 strain, stronger effect = higher value
# In short: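 Yeast cells carrying a defined DNA-repair defect were exposed to test compounds. Growth inhibition was measured relative to vehicle-treated controls.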
# [4] = NCI Yeast Anticancer Drug Screen. Data for the cln2 rad14 strain (AID 165);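 also: 0% = growth equal to vehicle treated cultures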; details: S. cerevisiae cln2 rad14 strain, stronger effect = higher value
# In short: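 Yeast carrying cln2 and rad14 alterations (cell cycle control and DNA damage repair) were exposed to compounds. Growth inhibition was measured against vehicle-treated controls.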
# [5] = NCI Yeast Anticancer Drug Screen. Data for the bub3 strain (AID 167); details: S. cerevisiae bub3 mutant strain, stronger effect = higher value
# In short: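 In this screen, a yeast mutant lacking normal mitotic checkpoint function is challenged with compound. Relative growth versus vehicle gives the inhibition value.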
# [6] = NCI Yeast Anticancer Drug Screen. Data for the mlh1 rad18 strain (AID 175); details: S. cerevisiae mlh1 rad18 strain growth inhibition, stronger effect = higher value
# In short: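 Growth inhibition of the yeast strain was measured after compound exposure and expressed relative to vehicle-treated controls. The strain carries defined defects in DNA damage repair.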
# [7] = at 5.0 µM (retest, dose inferred, filed as 0.5)
# [8] = at 50.0 µM (retest, dose inferred, filed as 5.0)
Structure (SMILES),"growth inhibition [1, 7]","growth inhibition [1, 8]",growth inhibition ([1]; at 50.0 µM),"growth inhibition [2, 7]","growth inhibition [2, 8]",growth inhibition ([2]; at 50.0 µM),"growth inhibition [3, 7]","growth inhibition [3, 8]",growth inhibition ([3]; at 50.0 µM),"growth inhibition [4, 7]","growth inhibition [4, 8]",growth inhibition ([4]; at 50.0 µM),"growth inhibition [5, 7]","growth inhibition [5, 8]",growth inhibition ([5]; at 50.0 µM),"growth inhibition [6, 7]","growth inhibition [6, 8]",growth inhibition ([6]; at 50.0 µM)
CC1(C)OCC(COC(=O)C=[N+]=[N-])O1 (centres undefined),0% (inactive),-10% (inactive),2.75% (inactive),0% (inactive),-7% (inactive),0.75% (inactive),11% (inactive),-4% (inactive),-7.5% (inactive),-3% (inactive),-14% (inactive),-6.95% (inactive),2% (inactive),-3% (inactive),-2.25% (inactive),-2% (inactive),-14% (inactive),42.5% (inactive)
O=c1c(O)c(-c2ccccc2)oc2ccccc12.[Pb],3% (inactive),97% (active),94.7% (active),-2% (inactive),97% (active),92.6% (active),6% (inactive),24% (inactive),98.4% (active),-2% (inactive),98% (active),47.8% (inactive),-6% (inactive),98% (active),96.2% (active),8% (inactive),98% (active),98.1% (active)
CCCCC1C(=O)NC(=S)N(c2ccccc2)C1=O (centres undefined),-4% (inactive),-1% (inactive),-1.75% (inactive),-3% (inactive),11% (inactive),-1.25% (inactive),3% (inactive),17% (inactive),7.5% (inactive),-2% (inactive),-7% (inactive),34.2% (inactive),0% (inactive),4% (inactive),11.1% (inactive),-9% (inactive),1% (inactive),13.8% (inactive)
CC(Br)CN(CC(C)Br)c1ccc2c(c1)Cc1ccccc1-2 (centres undefined),12% (inactive),73% (active),82.8% (active),2% (inactive),69% (inactive),70.4% (active),8% (inactive),87% (active),93.2% (active),-16% (inactive),85% (active),56.3% (inactive),-7% (inactive),92% (active),85.5% (active),2% (inactive),82% (active),91.7% (active)
O=C(CI)c1ccc[nH]1,65% (inactive),99% (active),99.3% (active),79% (active),99% (active),99.3% (active),74% (active),99% (active),99.5% (active),96% (active),99% (active),99.2% (active),97% (active),97% (active),99.4% (active),74% (active),97% (active),99.3% (active)
O=[N+]([O-])c1ccc2c[n+]3ccccc3cc2c1,21% (inactive),84% (active),80.3% (active),4% (inactive),50% (inactive),5.3% (inactive),2% (inactive),56% (inactive),36.2% (inactive),1% (inactive),43% (inactive),-17.4% (inactive),-5% (inactive),56% (inactive),3.8% (inactive),12% (inactive),86% (active),62% (inactive)
Cc1cc[n+](C2=C(Nc3cc(C)cc(C)c3)C(=O)c3ccccc3C2=O)cc1,-3% (inactive),9% (inactive),24.9% (inactive),-2% (inactive),11% (inactive),28.5% (inactive),-1% (inactive),16% (inactive),9.5% (inactive),-9% (inactive),1% (inactive),6.75% (inactive),1% (inactive),45% (inactive),16% (inactive),-3% (inactive),15% (inactive),51.8% (inactive)
CSc1ncc(COP(=S)(OCc2cnc(SC)nc2N)OCc2cnc(SC)nc2N)c(N)n1,-1% (inactive),-2% (inactive),-39.3% (inactive),15% (inactive),-6% (inactive),-5.35% (inactive),1% (inactive),3% (inactive),-15.9% (inactive),8% (inactive),-3% (inactive),23.9% (inactive),-1% (inactive),-3% (inactive),-2.3% (inactive),-1% (inactive),9% (inactive),23% (inactive)
CCc1ccc([O-])c(C=NCCCN(C)CCCN=Cc2cc(C)ccc2[O-])c1.[Co+3].[N-]=[N+]=[N-],-10% (inactive),7% (inactive),22.1% (inactive),-8% (inactive),15% (inactive),-12.9% (inactive),-4% (inactive),6% (inactive),50.5% (inactive),-20% (inactive),0% (inactive),-34.5% (inactive),1% (inactive),8% (inactive),-11.2% (inactive),-4% (inactive),-7% (inactive),0.85% (inactive)
CC[C@](C)(O)C(=O)O[C@H]1C(=O)O[C@@H]2C[C@H]3C(C)=CC(=O)[C@@H](O)[C@]3(C)[C@H]3[C@@]4(O)OC[C@]32[C@@H]1[C@@H](C)[C@H]4O,17% (inactive),94% (active),68% (inactive),21% (inactive),90% (active),46.6% (inactive),14% (inactive),91% (active),61.8% (inactive),33% (inactive),97% (active),71.6% (active),6% (inactive),97% (active),70.3% (active),9% (inactive),94% (active),74.3% (active)
O=C1C(Cl)=C(Cl)C(=O)N1c1ccc(F)cc1,53% (inactive),99% (active),52% (inactive),42% (inactive),100% (active),28.8% (inactive),28% (inactive),100% (active),88.3% (active),24% (inactive),99% (active),89.2% (active),35% (inactive),99% (active),90.8% (active),45% (inactive),100% (active),48.1% (inactive)
CCOC(=O)C1C2OC(=O)C(C(=O)C2CN(CCCl)CCCl)C1C1CC=C(CC2=CCC(C3C4C(=O)OC(C(CN(CCCl)CCCl)C4=O)C3C(=O)OCC)CC2)CC1 (centres undefined),96% (active),97% (active),53.5% (inactive),84% (active),99% (active),57.2% (inactive),68% (inactive),96% (active),57.1% (inactive),93% (active),96% (active),54.1% (inactive),49% (inactive),97% (active),49.5% (inactive),95% (active),98% (active),65.3% (inactive)
O=C(O)c1ccc(NP(=O)(O)Oc2ccccc2)cc1 (tested in a mixture with another compound),0% (inactive),8% (inactive),-2.15% (inactive),-1% (inactive),3% (inactive),3.45% (inactive),-20% (inactive),-8% (inactive),29.9% (inactive),-4% (inactive),-6% (inactive),-24.8% (inactive),-1% (inactive),-1% (inactive),-7.8% (inactive),11% (inactive),16% (inactive),15.2% (inactive)
CN1CCN(c2ccc([N+](=O)[O-])c3no[n+]([O-])c23)CC1,96% (active) and 97% (active),99% (active),99.2% (active) and 89.8% (active),52% (inactive) and 81% (active),99% (active),97.5% (active) and 93% (active),82% (active) and 93% (active),99% (active),98.8% (active) and 91.3% (active),72% (active) and 46% (inactive),97% (active) and 98% (active),92.7% (active) and 84.6% (active),45% (inactive) and 65% (inactive),99% (active) and 97% (active),98.2% (active) and 91.5% (active),94% (active) and 97% (active),99% (active),94.2% (active) and 90.2% (active)
COc1cc[c]([Sb]([Br])([CH]=C(C)C)([CH]=C(C)C)[CH]=C(C)C)cc1,-1% (inactive),67% (inactive),80.8% (active),-5% (inactive),85% (active),76.5% (active),-1% (inactive),62% (inactive),35% (inactive),-12% (inactive),54% (inactive),49.2% (inactive),-9% (inactive),72% (active),80.3% (active),-6% (inactive),73% (active),72.8% (active)
CCOC(=O)C(Cc1ccc(O)cc1)NCc1ccc(N(CCCl)CCCl)cc1 (centres undefined),83% (active),83% (active),37.8% (inactive),36% (inactive),94% (active),69.1% (inactive),64% (inactive),99% (active),72.2% (active),52% (inactive),84% (active),56.7% (inactive),65% (inactive),94% (active),69.5% (inactive),80% (active),76% (active),76.7% (active)
O=C(c1ccccc1)c1c(CC(O)c2ccncc2)n(C(=O)c2ccccc2)c2ccccc12 (centres undefined),18% (inactive),95% (active),94% (active),-2% (inactive),96% (active),92.5% (active),8% (inactive),97% (active),92.2% (active),18% (inactive),96% (active),82.7% (active),-3% (inactive),98% (active),92.2% (active),19% (inactive),95% (active),93.8% (active)
COc1ccc(NP(=S)(Nc2ccc(OC)cc2)c2ccccc2)cc1,2% (inactive),54% (inactive),55% (inactive),-2% (inactive),57% (inactive),58.1% (inactive),6% (inactive),65% (inactive),49.6% (inactive),3% (inactive),51% (inactive),68.2% (inactive),-1% (inactive),78% (active),67.6% (inactive),5% (inactive),58% (inactive),28.9% (inactive)
